# Assay results taken from PubChem BioAssay (NCATS).
# Records with an inconclusive call do not appear. This is one part of the list. Entries that show only a call come without a potency. Active and inactive are the calls of the source. Unless noted, the call rests on the fitted dose curve; in most records, active means well fitted curve in the direction sought with a large enough effect; inconclusive means small, poorly fitted or top-dose-only effect, or another doubt; inactive means no such curve, though single readings can be large; an effect the other way counts as inactive or inconclusive.
# Experiments:
# [1] = MultiTox-Fluor Cytotoxicity Assay - LYMP1-001 - Live Cells (AID 947)
# [2] = Cell Viability - LYMP2-005 (AID 967)
# Method in brief: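 LYMP2-005 human lymphoblastoid cells (2500/well) were treated with compounds for 24 h at 37 C. Intracellular ATP was then measured by CellTiter-Glo luminescence after 30 min at room temperature. AC50 values came from Hill-equation fits of qHTS concentration-response data.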
# [3] = target: Luciferin 4-monooxygenase (Photinus pyralis) (UniProt P08659); test: Biochemical firefly luciferase enzyme assay for NPC (AID 624030);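 further: purified P. pyralis luciferase at 10 nM with luciferin and ATP substrate; nearly all actives have a fitted effect of over 70% in size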
# Luciferin 4-monooxygenase (Photinus pyralis), sequence (P08659 whole entry, looked up): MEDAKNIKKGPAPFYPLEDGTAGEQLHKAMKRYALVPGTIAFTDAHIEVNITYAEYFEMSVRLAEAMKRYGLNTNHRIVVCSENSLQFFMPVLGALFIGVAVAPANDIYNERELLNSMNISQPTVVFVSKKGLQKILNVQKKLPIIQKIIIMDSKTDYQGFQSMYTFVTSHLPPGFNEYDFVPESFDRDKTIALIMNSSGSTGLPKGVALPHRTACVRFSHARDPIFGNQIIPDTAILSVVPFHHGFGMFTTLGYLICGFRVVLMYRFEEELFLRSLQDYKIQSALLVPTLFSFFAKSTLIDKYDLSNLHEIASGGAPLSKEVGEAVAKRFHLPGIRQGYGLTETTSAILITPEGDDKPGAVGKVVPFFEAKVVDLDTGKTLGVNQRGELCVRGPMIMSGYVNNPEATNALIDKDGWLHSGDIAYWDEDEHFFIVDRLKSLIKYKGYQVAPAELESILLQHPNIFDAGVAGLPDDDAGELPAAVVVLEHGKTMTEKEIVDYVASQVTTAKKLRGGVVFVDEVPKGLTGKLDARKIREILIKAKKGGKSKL
# Method in brief: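 Direct inhibition of firefly luciferase enzyme (10 nM final, 50 mM Tris Acetate) assessed by luminescence within 5 minutes. Percent activity scaled between DMSO and PTC124 positive control, with concentration-effect curves classified by fit quality and response.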
# [4] = S16 Schwann cell PMP22 intronic element beta-lactamase assay (AID 624044; calls by dose curve; further: nearly all actives have a fitted effect of over 15% in size; further: potency means the concentration at half of the fitted maximal effect); details: S16 rat Schwann cells, PMP22 element beta-lactamase FRET, 24 h; ratio activity, negative = inhibition: at 38.3 µM (top of the series)
# Method in brief: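 Rat S16 Schwann cells with beta-Lac driven by a PMP22 intronic element, compound-treated 24 h at 37 °C. LiveBLAzer FRET B/G read: 460 nm normalized to potassium clavulanate vs DMSO; 535 nm FRET as viability; concentration-effect curves classified.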
# [5] = S16 Schwann cell PMP22 intronic element firefly luciferase assay (AID 624032); further: nearly all actives have a fitted effect of over 30% in size
# Method in brief: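 Luciferase reporter of PMP22 intronic-element expression in stably transfected S16 rat Schwann cells, read by ONE-Glo luminescence after 24 h compound exposure at 37 C. Activity scaled between DMSO (0%) and positive-control PTC124; concentration-effect curves quality-classified.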
# [6] = target: Cytochrome P450 2D6 (Homo sapiens) (UniProt P10635); test: qHTS Assay for Inhibitors and Substrates of Cytochrome P450 2D6 (AID 891); further: nearly all actives have a fitted effect of over 60% in size; further: potency means the concentration at half of the fitted maximal effect
# Cytochrome P450 2D6 (Homo sapiens), sequence (P10635 whole entry, looked up): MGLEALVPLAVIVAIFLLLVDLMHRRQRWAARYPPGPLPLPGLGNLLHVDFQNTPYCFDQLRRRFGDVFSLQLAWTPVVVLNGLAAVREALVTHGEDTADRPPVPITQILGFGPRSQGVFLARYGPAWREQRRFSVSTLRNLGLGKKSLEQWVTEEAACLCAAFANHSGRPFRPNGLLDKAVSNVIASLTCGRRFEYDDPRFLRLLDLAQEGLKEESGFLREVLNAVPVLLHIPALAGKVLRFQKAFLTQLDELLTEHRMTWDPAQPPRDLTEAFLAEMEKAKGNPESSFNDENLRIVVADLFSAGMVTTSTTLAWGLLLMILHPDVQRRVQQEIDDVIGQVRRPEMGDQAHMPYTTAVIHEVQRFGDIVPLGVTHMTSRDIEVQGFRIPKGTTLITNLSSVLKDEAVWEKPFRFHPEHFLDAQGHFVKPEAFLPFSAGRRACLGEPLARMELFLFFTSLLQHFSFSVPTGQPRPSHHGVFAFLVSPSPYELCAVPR
# Method in brief: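 Human CYP2D6 (5 nM) with 30 uM Luciferin-ME EGE (at Km) in 100 mM KPO4, compound preincubated 10 min, then NADPH regeneration system for 60 min at room temperature. Luciferin read by luminescence; normalized to 1.43 uM quinidine.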
# [7] = target: Cytochrome P450 2C9 (Homo sapiens) (UniProt P11712); test: qHTS Assay for Inhibitors and Substrates of Cytochrome P450 2C9 (AID 883); further: nearly all actives have a fitted effect of over 60% in size
# Cytochrome P450 2C9 (Homo sapiens), sequence (P11712 whole entry, looked up): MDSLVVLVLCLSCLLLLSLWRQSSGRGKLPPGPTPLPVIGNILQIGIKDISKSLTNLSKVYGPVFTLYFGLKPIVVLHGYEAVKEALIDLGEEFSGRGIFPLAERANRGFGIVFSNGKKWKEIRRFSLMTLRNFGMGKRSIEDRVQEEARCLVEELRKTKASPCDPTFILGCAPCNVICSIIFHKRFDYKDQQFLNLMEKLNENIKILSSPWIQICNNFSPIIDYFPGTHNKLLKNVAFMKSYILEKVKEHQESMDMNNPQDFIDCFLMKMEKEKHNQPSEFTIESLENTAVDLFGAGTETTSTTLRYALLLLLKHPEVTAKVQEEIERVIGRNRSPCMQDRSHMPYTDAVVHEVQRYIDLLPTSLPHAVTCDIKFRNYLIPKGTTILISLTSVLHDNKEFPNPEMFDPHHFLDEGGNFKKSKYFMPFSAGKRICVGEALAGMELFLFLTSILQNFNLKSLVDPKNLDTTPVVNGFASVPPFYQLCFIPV
# Method in brief: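 Luminescent read-out of deoxyluciferin hydroxylation, normalized to 57uM sulphaphenazole (AC100). Reaction: 10nM enzyme, 100uM Luciferin-H (equal to KM), 25mM KPO4, 10 min compound preincubation, then 60 min with NADPH regeneration, both at 37C.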
# [8] = target: Cytochrome P450 2C19 (Homo sapiens) (UniProt P33261); test: qHTS Assay for Inhibitors and Substrates of Cytochrome P450 2C19 (AID 899); further: nearly all actives have a fitted effect of over 60% in size; further: potency means the concentration at half of the fitted maximal effect
# Cytochrome P450 2C19 (Homo sapiens), sequence (P33261 whole entry, looked up): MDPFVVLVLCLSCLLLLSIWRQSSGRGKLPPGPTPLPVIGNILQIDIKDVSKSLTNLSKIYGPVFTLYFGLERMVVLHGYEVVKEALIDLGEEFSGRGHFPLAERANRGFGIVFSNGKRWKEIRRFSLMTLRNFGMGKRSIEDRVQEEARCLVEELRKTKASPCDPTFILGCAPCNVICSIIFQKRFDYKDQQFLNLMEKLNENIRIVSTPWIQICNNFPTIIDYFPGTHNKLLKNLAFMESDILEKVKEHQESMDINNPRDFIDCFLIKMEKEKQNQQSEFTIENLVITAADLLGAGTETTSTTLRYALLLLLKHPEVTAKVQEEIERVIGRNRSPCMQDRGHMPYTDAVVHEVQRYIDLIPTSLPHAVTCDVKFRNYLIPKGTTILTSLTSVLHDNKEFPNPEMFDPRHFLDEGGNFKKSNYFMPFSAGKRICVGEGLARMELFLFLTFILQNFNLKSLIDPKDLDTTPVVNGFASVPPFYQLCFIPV
# Method in brief: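 Luminescence readout of luciferin formed from 10uM Luciferin-H EGE (KM level) by 5 nM CYP2C19 in 50mM KPO4. 60 min NADPH-driven reaction at 37C after 10 min compound preincubation; data scaled to 57uM ketoconazole inhibition.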
# [9] = target: Lethal(3)malignant brain tumor-like protein 1 (Homo sapiens) (UniProt Q9Y468); test: qHTS Assay for the Inhibitors of L3MBTL1: Hit Validation (AID 540279); details: L3MBTL1 methyl-lysine binding inhibition, biochemical qHTS; further: potency means the concentration at half of the fitted maximal effect; nearly all actives have a fitted effect of over 70% in size
# Lethal(3)malignant brain tumor-like protein 1 (Homo sapiens), sequence (Q9Y468 whole entry, looked up): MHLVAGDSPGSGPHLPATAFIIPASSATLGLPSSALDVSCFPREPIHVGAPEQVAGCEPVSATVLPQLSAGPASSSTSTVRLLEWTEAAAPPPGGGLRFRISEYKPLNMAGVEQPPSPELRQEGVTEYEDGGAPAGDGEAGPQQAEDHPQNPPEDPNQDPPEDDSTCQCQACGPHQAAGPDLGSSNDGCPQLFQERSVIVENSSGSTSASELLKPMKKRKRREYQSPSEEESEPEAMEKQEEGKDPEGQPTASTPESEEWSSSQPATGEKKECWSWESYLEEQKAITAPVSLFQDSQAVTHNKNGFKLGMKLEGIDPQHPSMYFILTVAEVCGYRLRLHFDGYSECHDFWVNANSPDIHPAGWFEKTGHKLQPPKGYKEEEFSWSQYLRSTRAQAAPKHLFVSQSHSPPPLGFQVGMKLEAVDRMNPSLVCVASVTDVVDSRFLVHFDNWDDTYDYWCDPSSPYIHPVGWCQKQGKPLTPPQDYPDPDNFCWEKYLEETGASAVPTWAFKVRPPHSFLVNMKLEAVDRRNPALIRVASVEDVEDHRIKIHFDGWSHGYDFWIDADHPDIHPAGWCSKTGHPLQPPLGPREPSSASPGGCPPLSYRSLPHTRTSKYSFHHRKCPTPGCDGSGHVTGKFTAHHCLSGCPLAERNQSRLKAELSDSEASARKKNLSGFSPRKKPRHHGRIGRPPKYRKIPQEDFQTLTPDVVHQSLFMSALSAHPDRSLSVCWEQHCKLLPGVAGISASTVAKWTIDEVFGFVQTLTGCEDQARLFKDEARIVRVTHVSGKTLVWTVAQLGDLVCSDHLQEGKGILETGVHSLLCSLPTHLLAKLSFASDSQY
# Method in brief: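 AlphaScreen displacement: 50 nM L3MBTL1 bound to 75 nM biotin-H3K9me1 peptide for 30 min, compound added for 30 min at room temperature, then beads at 10 ug/mL final for 30 min in the dark. Cefsulodin titration served as intraplate control.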
# [10] = target: DNA polymerase kappa (Homo sapiens) (UniProt Q9UBT6); test: qHTS for Inhibitors of Polymerase Kappa: Confirmatory Assay for Cherry-picked Compounds (AID 720501); details: purified Pol-kappa, fluorescent strand-displacement substrate; further: potency means the concentration at half of the fitted maximal effect
# DNA polymerase kappa (Homo sapiens), sequence (Q9UBT6 whole entry, looked up): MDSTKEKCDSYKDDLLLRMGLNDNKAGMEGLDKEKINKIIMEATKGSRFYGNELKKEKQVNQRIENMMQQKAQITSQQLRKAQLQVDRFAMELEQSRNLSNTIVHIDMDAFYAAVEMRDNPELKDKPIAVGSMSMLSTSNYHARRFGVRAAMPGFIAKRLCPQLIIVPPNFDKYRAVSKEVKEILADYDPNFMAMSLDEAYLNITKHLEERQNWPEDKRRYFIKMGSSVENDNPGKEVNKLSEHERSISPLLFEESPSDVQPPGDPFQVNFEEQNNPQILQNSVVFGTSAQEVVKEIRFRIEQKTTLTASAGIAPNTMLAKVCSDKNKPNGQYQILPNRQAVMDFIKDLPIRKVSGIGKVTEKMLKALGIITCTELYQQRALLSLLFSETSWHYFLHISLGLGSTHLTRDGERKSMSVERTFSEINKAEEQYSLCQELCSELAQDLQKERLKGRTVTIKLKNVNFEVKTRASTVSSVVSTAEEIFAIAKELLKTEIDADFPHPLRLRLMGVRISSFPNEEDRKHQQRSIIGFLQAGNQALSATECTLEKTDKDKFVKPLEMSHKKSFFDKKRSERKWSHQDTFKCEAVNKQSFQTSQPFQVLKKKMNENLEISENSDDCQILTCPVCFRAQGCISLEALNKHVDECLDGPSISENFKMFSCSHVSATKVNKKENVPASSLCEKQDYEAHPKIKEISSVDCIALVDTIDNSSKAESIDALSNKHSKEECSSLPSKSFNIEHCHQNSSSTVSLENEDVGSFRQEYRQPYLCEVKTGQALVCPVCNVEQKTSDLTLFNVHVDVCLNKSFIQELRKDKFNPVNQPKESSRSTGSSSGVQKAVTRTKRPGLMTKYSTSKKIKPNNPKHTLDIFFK
# Method in brief: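 Strand-displacement fluorescence read-out: TAMRA reporter released from a BHQ-2-quenched template, measured at 525/598 nm over a 10 min kinetic window. Substrate was 50 nM final; enzyme was 10 nM Pol-kappa, preincubated 15 min at room temperature with compound.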
# [11] = target: DNA polymerase eta (Homo sapiens) (UniProt Q9Y253); test: qHTS for Inhibitors of Polymerase Eta: Confirmatory Assay for Cherry-picked Compounds (AID 720502); details: Pol eta primer extension, TAMRA/BHQ fluorescence, 10 min; further: potency means the concentration at half of the fitted maximal effect
# DNA polymerase eta (Homo sapiens), sequence (Q9Y253 whole entry, looked up): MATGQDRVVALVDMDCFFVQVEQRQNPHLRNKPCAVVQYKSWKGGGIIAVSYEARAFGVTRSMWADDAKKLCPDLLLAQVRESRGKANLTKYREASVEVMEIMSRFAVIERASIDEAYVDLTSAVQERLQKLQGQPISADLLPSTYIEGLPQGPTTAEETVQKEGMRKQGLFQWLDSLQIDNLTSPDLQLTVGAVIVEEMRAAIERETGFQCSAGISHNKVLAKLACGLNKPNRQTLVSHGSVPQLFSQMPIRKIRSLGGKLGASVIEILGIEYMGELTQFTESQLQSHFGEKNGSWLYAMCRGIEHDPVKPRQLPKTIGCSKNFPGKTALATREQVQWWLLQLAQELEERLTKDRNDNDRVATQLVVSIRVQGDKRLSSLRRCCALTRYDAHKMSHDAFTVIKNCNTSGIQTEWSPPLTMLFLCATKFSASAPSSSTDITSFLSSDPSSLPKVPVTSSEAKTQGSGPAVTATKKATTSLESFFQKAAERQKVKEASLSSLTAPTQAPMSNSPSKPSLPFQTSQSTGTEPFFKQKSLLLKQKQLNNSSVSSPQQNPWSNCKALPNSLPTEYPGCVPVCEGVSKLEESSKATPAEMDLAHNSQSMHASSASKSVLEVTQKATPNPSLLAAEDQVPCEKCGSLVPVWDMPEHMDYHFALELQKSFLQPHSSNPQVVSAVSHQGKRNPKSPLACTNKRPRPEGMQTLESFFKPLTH
# Method in brief: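 Human Pol eta at 10 nM was preincubated with compound for 15 min at room temperature. Reaction was started with TAMRA/BHQ-2-labelled primer-template substrate (50 nM final), with fluorescence read at 0 and 10 min (ex 525, em 598 nm).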
smiles,measurement,setting,value
CN1[C@H]2CC(OC(=O)[C@H](CO)c3ccccc3)C[C@H]1[C@H]1O[C@H]12 (stereo partly drawn),Potency,[1],inactive
same,Potency,[2],inactive
CC[C@]1([C@H]2O[C@@H]([C@@H]3O[C@](O)(CO)[C@@H](C)C[C@H]3C)C[C@H]2C)CC[C@@H]([C@]2(C)CC[C@@]3(C[C@@H](O)[C@@H](C)[C@@H]([C@H](C)[C@H](OC)[C@H](C)C(=O)O)O3)O2)O1,Potency,[3],inactive
same,Potency,[4],0.562 µM (active)
CC(C)=O,Potency,[4],inactive
CNC1=CN(O)C(c2ccccc2)=c2cc(Cl)ccc2=N1,Potency,[3],inactive
same,Potency,[5],inactive
same,Potency,[4],inactive
C=CCO[C@@H](Cn1ccnc1)c1ccc(Cl)cc1Cl,Potency,[6],5.01 µM (active)
CCN1C[C@@]2(COC)[C@H](O)C[C@H](OC)[C@@]34[C@@H]5C[C@@]6(O)[C@H](OC(=O)c7ccccc7)[C@H]5[C@@](OC(C)=O)([C@H]([C@@H](OC)[C@H]23)[C@H]14)[C@H](O)[C@@H]6OC,Potency,[7],inactive
same,Potency,[6],inactive
same,Potency,[8],inactive
C[C@@H]1O[C@H](O[C@H]2C[C@@H](O)[C@]3(CO)[C@H]4[C@H](O)C[C@]5(C)[C@@H](C6=CC(=O)OC6)CC[C@@]5(O)[C@H]4CC[C@]3(O)C2)[C@@H](O)[C@H](O)[C@H]1O,Potency,[6],inactive
same,Potency,[8],inactive
COc1ccc2c(c1OC)C(=O)O[C@@H]2[C@H]1c2cc3c(cc2CCN1C)OCO3,Potency,[8],3.16 µM (active)
Cc1cc(/C=C2/C(=O)NC(=O)N(Cc3ccco3)C2=O)c(C)n1-c1ccc(C(=O)O)cc1,Potency,[9],9.47 µM (active)
same,Potency,[10],18.9 µM (active)
same,Potency,[11],60.1 µM (active)
